Reference: ChEMBL document CHEMBL1157539, “Thousands of chemical starting points for antimalarial lead identification” (Nature, 2010)

The molecules below were run on Plasmodium falciparum (assay: GSK_TCMDC: Inhibition of Plasmodium falciparum Dd2 in whole red blood cells, using parasite LDH activity as an index of growth. Test compounds present at 2uM).
Type: functional

SMILES	Inhibition [%]
CCOC(=O)c1ccc(NC(=O)Nc2cccc(-c3ccc(-c4nc5cc(C(F)(F)F)ccc5[nH]4)cc3)c2)cc1	99
Cc1cc(NC(=O)Nc2ccc3nccc(N4CCN(C)CC4)c3c2)ccc1Br	100
Clc1ccc(Nc2nc(-c3ccccn3)cs2)nc1	90
Cc1cc(C2CCN(CCCCNC(=O)c3ccc(NC(=O)c4ccc(Cl)cc4)cc3)CC2)c(C)cc1OCCN(C)C	77
CCc1sc(-c2cc(Cl)ccc2OC)nc1C(=O)NCCN1CCCCC1.O=C(O)C(F)(F)F	28
Nc1ncc(-c2cccc(OCc3ccccc3)c2)cc1-c1nnc2ccc(Cl)nn12	7
O=C(/C=C/c1ccc(Cl)c(Cl)c1)N1CCCC(CCCN2CCC(c3c[nH]c4ccccc34)CC2)C1 (stereo unspecified)	15
COc1ccc2nccc([C@@H](O)CN3CCC(NCc4cc5cccnc5[nH]4)CC3)c2n1.O=C(O)C(=O)O	0
Cc1cc(F)ccc1Nc1nc(N(C)c2ccccc2)c2cc(OCCCN(C)C)ccc2n1	49
CC1CN(c2cnn(Cc3cccc(NC(=O)Nc4ccc(F)cc4[N+](=O)[O-])c3)c(=O)c2Cl)CC(C)N1.O=C(O)C(F)(F)F (stereo unspecified)	13
CC(CNC1CCN(CCn2c(=O)ccc3ccc(F)cc32)CC1)c1ccccc1 (stereo unspecified)	4
COc1ccc(OCCn2cc(C(=O)c3ccco3)c3ccccc32)cc1	61
Cc1ccc2[nH]c([N-]C#N)nc2c1.[Na+]	0
Cc1ccc(NS(=O)(=O)c2ccc(-c3ccccc3)cc2)c(Cn2cnc(N3CCCNCC3)cc2=O)c1.O=C(O)C(F)(F)F	33
CCNC(=O)N1CCN(c2nc(-c3ccccc3)nc(COC)c2Cc2ccc(C)cc2)CC1	94
Cc1sc2nc(CSc3ccccc3)nc(N3CCN(CC(=O)N4CCCC4)CC3)c2c1C	69
Cc1cccc(-c2nc(Nc3ccncc3)c3ccc([N+](=O)[O-])cc3n2)n1	13
CC(C)(C)c1nn(-c2ccccc2)c2[nH]c(=O)c(CNC3CCCC3)cc12	70

SMILES	Inhibition [%]
Cc1cc(OCC(=O)Nc2ccc(-c3nc4ccccc4[nH]3)cc2)cc(C)c1Cl	0
COc1ccc(CNC(=O)c2cc3c(=O)n4ccccc4nc3n(CCc3ccccc3)c2=N)cc1	22
CC1CN(c2cnn(Cc3cccc(NC(=O)Nc4cccc(C(F)(F)F)c4)c3)c(=O)c2Cl)CC(C)N1.O=C(O)C(F)(F)F (stereo unspecified)	74
CCCN(CCC)CCCN(CCCN(CCC)CCC)c1cc(C)nc(Nc2ccc(Cl)cc2)n1.Cl	100
CC(CN1CCN(CC(c2ccc(F)cc2)N2CCN(C)CC2)CC1)C(=O)c1ccc(O)cc1.O=C(O)/C=C\C(=O)O (stereo unspecified)	10
CC(=O)Nc1ncc(C(=O)Nc2cccc(-c3cccc(-c4nc5cccc(C)c5[nH]4)c3)c2)s1	64
CS(=O)(=O)Cc1ccc(Nc2nccc(-c3c(-c4cccc(NC(=O)C5CCCCC5)c4)nn4ncccc34)n2)cc1	99
CS(=O)(=O)CCN(CCS(C)(=O)=O)Cc1ccc(-c2ccc3ncnc(Nc4ccc(OCc5cccc(F)c5)c(Cl)c4)c3c2)o1.Cc1ccc(S(=O)(=O)O)cc1	27
CS(=O)(=O)CCNCc1ccc(-c2ccc3c(Nc4ccc(Oc5ccccn5)cc4)ccnc3c2)o1	99
Cc1[nH]c2ccc(-c3ccccc3)cc2c(=O)c1Br	97
COc1ccc2c(OC)c(CNCCCCCCNCc3ccc4cc(OC)ccc4c3OC)ccc2c1.CS(=O)(=O)O	49
CCn1c(-c2nonc2N)nc2c(-c3cccc(NC(=O)Nc4ccccc4OC)c3)ncc(OCCCN)c21.O=C(O)C(F)(F)F	58
O=C(NCc1ccc(Cl)c(Cl)c1)c1cccc(C2CCCN(Cc3ccc4[nH]cnc4c3)C2)c1 (stereo unspecified)	30
CCc1nnc2sc(-c3cccc(NC(=O)c4ccc(OC)c(Cl)c4)c3)nn12	55
C1=CN(Cc2ccccc2)C=CC1=C1C=Nc2ccccc21	69
Cc1csc(-c2ncc(OC[C@@H](N)Cc3ccccc3)cc2-c2ccc3[nH]nc(C)c3c2)c1.O=C(O)C(F)(F)F	35
CCCN(CCC)C(=O)c1cc(C(=O)N[C@@H](Cc2ccccc2)[C@H](O)CNCc2cccc(C(F)(F)F)c2)cc(N2CCCCS2(=O)=O)c1	74
O=C(NCc1cccc(OC(F)(F)F)c1)c1cnc2c(c1)nc(-c1c[nH]c(-c3ccccc3)n1)n2CCc1c[nH]cn1	47
